PP5 primary = PP5 (human) phosphatase inhibition; P53041; purified PP5c, OMFP substrate fluorescence; inhibition, % at 6.7 µM; hit rate 0.18% among 320,000; AID 1987;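 active = inhibition above the campaign's mean inhibition across all tested compounds plus 3 SD, cut at about 9.5% in these data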;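 note: 0% = DMSO only and 100% = 100 µM cantharidin control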
PP1 inh = PP1-alpha (human) inhibition in PP5 counter-screen; P62136; purified PP1alpha, OMFP fluorescence; inhibition, % at 6.7 µM; hit rate 0.9% among 320,000; AID 2235;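 active = inhibition above the mean inhibition of all tested compounds plus 3 SD, computed separately for each screening campaign, cut at about 15% in these data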
TMEM16A act = activates or potentiates the mouse TMEM16A chloride channel; Q8BHY3; HEK293 TMEM16A/YFP-H148Q/I152L, iodide quench fluorescence; stronger effect = lower value; B-score at 10 µM; hit rate 0.3% among 340,000;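 active = fluorescence-ratio B-score plate-corrected deviation score at least 3 library SD below zero, with starting fluorescence score within 5 deviations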;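 note: channel opened by trigger with iodide after compound preincubation; score built on the fluorescence ratio of max minus min over baseline; more negative score means more quench and so TMEM16A activation or potentiation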
DNA FID counter = displaces DNA intercalator in HCV helicase counter-screen; DNA fluorescent intercalator displacement, fluorescence; inhibition, % at 7.9 µM; hit rate 0.17% among 290,000; AID 1845; in the data active = inhibition above about 37%;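 note: 0% = vehicle and 100% = reference compound; higher means more ethidium bromide displaced from hairpin DNA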
TMEM16A inh = mouse TMEM16A channel inhibition, primary screen | hit rate 1.2% among 310,000 | AID 588511 | HEK293 TMEM16A/YFP iodide influx fluorescence, ionomycin | Q8BHY3 | normalized B-score (activity score, 25-100; higher = stronger inhibition) at 10 µM;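 active = ratio plate-corrected score three or more library SD toward inhibition, starting fluorescence score within five deviations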;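 note: score derived from kinetic fluorescence span divided by baseline fluorescence per well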
PREPL inhibitor = inhibits the human prolyl oligopeptidase-like enzyme; Q4J6C6; recombinant PREPL, fluorescence polarization activity-based probe; inhibition, % at 5.96 µM; hit rate 0.68% among 320,000; in the data active = inhibition above about 43%;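 note: 0% = enzyme with DMSO and 100% = wells lacking enzyme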
Target sequence (Q4J6C6 whole entry, looked up): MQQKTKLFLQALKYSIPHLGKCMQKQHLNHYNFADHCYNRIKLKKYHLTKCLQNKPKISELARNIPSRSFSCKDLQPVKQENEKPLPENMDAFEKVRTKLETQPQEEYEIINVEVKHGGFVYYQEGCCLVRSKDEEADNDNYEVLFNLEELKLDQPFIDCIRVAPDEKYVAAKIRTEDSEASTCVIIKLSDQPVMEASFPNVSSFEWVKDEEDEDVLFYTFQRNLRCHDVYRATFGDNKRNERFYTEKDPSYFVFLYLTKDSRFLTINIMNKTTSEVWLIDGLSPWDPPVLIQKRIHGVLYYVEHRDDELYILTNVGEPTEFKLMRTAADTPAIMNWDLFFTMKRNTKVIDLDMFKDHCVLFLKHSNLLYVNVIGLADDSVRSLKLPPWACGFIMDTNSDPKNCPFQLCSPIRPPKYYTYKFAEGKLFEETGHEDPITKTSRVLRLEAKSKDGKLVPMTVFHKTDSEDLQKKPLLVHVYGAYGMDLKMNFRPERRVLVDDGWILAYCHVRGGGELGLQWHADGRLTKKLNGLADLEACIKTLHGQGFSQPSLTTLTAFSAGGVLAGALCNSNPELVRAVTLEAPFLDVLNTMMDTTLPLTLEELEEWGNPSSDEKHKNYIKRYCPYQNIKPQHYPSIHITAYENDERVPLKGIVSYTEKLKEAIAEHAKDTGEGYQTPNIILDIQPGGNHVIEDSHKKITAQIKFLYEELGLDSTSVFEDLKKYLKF
PP1 confirm = human PP1 phosphatase inhibition, confirmation. shares compounds with PP1 inh. purified PP1alpha, OMFP substrate fluorescence. inhibition, % at 6.7 µM. hit rate 52% among 1,900;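 active = mean PP1 inhibition above a set limit taken from the earlier primary screen, cut at about 15% in these data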
PP5 inh counter = inhibits human PP5 phosphatase in PP1 counter-screen. shares compounds with PP1 inh. purified PP5c, OMFP fluorescence. inhibition, % at 6.7 µM. hit rate 4% among 1,900. AID 2360;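 active = mean PP5 inhibition over triplicate wells above about 9.5% taken from the earlier PP1 screen, limit read from the data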
Starred values were filed as active, the others as inactive; i = inactive; . = not tested or not shown. An excerpt weighted towards active compounds, which were near 2.7% of everything screened.

SMILES	PP5 primary	PP1 inh	TMEM16A act	DNA FID counter	TMEM16A inh	PREPL inhibitor	PP1 confirm	PP5 inh counter
COc1ccc(F)cc1S(=O)(=O)NCCCn1ccnc1	-0.1	0.3	i	3.8	i	7.8	.	.
N#CC1=C2N=C(N)c3c(sc4c3CCCCC4)N2C2=C(C(=O)CCC2)C1c1ccccc1 (stereo not drawn)	4.0	17.7*	i	-7.0	i	22.8	5.5	-1.6
COc1cc(NC(=O)c2cnc(N)s2)cc(C(=O)Nc2cccc(C(F)(F)F)c2)c1	7.2	32.0*	.	.	i	2.7	33.8*	0.8
O=C(NNC(=O)c1cc2cc3ccccc3nc2s1)c1ccc(F)cc1	3.7	24.2*	i	2.4	i	-15.8	6.8	-5.6
CC(=O)N1N=C(c2ccccc2OC(=O)/C=C/c2ccccc2)CC1c1ccccc1 (stereo not drawn)	1.9	21.3*	i	-38.7	i	20.1	0.5	-0.2
O=C(NC(C(=O)N/N=C/c1c2ccccc2cc2ccccc12)c1n[nH]c(=O)c2ccccc12)c1ccccc1 (stereo not drawn)	4.0	18.3*	i	-23.8	i	-1.5	16.6*	-1.9
CC(C)c1ccccc1-n1cc[nH]c1=S	-0.7	-5.4	i	0.0	i	-12.6	.	.
Cc1ccc(S(=O)(=O)CCC(=O)Nc2ccc(S(=O)(=O)N(C)C)cc2)cc1	-0.9	2.6	.	-7.5	i	11.2	.	.
C/C(=N\Nc1cc(N2CCOCC2)ncn1)c1ccc(O)cc1	1.3	-1.1	i	-14.7	i	-2.7	.	.
CCOC(=O)c1c(NC(=O)/C=C/C(=O)O)sc(C)c1-c1ccc(C(C)(C)C)cc1	1.0	18.2*	i	-11.2	25*	-0.2	18.0*	0.1
CCOc1ccc(NCc2nnc(SCc3ccc(Cl)cc3)n2-c2ccccc2)cc1	3.0	18.5*	i	-28.0	i	42.9	1.4	3.3
NC1C2CN(c3nc4c(cc3F)c(=O)c(C(=O)O)cn4-c3ccc(F)cc3F)CC12 (stereo not drawn)	1.1	19.9*	i	6.2	i	-6.6	14.5	-1.5
O=C(N/N=C/c1ccc(O)cc1O)C(=O)N/N=C/c1ccc(O)cc1O	-3.0	53.2*	i	0.7	i	17.1	29.7*	-7.3
O=C(NCCN1CCOCC1)c1cc(-c2ccc(Br)cc2)on1	2.5	-3.8	i	-0.1	i	12.0	.	.
COC(=O)c1ccc(Cn2cnc3c(Cl)ncnc32)cc1	.	.	i	.	.	.	.	.
COc1ccc(C(C)(C)C)cc1NC(=O)Cn1cnnn1	-2.1	-4.3	i	-15.3	i	8.0	.	.
COc1ccc(N2Cc3ccc(C(=O)N/N=C\c4ccc(O)cc4O)cc3C2)cc1	3.8	18.8*	.	-23.5	i	22.2	13.3	-2.7
C#CCOCCOCCOCCNc1nc(N2CCOCC2)nc(N2CCN(C(=O)[C@H]([C@@H](C)CC)n3cc(CCCN=C(N)N)nn3)CC2)n1	3.4	2.0	i	4.7	i	19.0	.	.
CCOc1cccc(C=NNc2ccc(S(=O)(=O)Nc3ccccc3C(=O)O)cc2[N+](=O)[O-])c1O	.	.	i	.	.	26.9	.	.
CC(=O)Nc1ccc2c(c1)C(N1CC3CCC(CC3)C1)c1ccccc1-2 (stereo not drawn)	.	.	i	.	.	.	.	.
Cc1nc(S/C(=C/c2ccc(-c3cc(Cl)ccc3C)o2)C(=O)O)n[nH]1	2.7	18.8*	i	-14.0	i	15.5	18.4*	1.4
COc1ccc(-c2cc(C(=O)NCCN3CCOCC3)no2)cc1OC	2.4	32.0*	i	-9.4	i	9.2	-4.2	-1.4
COc1ccc(N=CC2CCCCC2=O)c([N+](=O)[O-])c1 (stereo not drawn)	.	.	i	.	.	.	.	.
CCn1c(C)nc2cc(C(=O)N/N=C/c3ccccc3)ccc21	2.3	-2.1	i	-5.0	i	1.0	.	.
COc1cc2c(C#Cc3cccnc3)c(-c3ccsc3)oc(=O)c2cc1OC	.	.	i	.	.	6.4	.	.
SMILES	PP5 primary	PP1 inh	TMEM16A act	DNA FID counter	TMEM16A inh	PREPL inhibitor	PP1 confirm	PP5 inh counter
N#Cc1ccc(-c2ccco2)nc1SCC(=O)c1ccc(Cl)cc1	0.7	26.2*	i	-6.4	i	15.3	6.8	-3.1
Cc1ccc(-n2nc(C(=O)O)cc2-c2ccc(Cl)cc2)cc1	-1.9	47.2*	i	-50.0	i	-1.9	47.2*	3.4
COc1cc(OC)c(N(C)S(=O)(=O)c2cccc(C(=O)OCC(=O)N(C)Cc3ccccc3)c2)cc1Cl	.	.	i	.	.	.	.	.
COc1ccc(N=Nc2ccc(O)c3ncccc23)cc1	2.0	27.2*	i	-5.4	i	17.0	26.1*	-1.5
O=C(Nc1nc(-c2cccnc2)cs1)c1ccccc1Cl	-0.3	19.8*	i	-2.3	i	-8.8	23.4*	-6.3
Cc1nn(CC(=O)NCCCN2CCN(C)CC2)c(=O)c2cc(-c3ccccc3)nn12	1.6	-2.8	i	20.5	i	3.0	.	.
COc1ccc(S(=O)(=O)Nc2ccc(F)c(F)c2)cc1C(=O)N1CCOCC1	-3.8	22.4*	i	-11.6	i	-0.4	-2.6	-4.8
CC(C)CN(C(=O)CCNC(=O)c1ccccc1Cl)C1CCS(=O)(=O)C1 (stereo not drawn)	-0.6	-3.3	i	.	.	0.1	.	.
Cc1cc(N2C(=O)C(O)=C(C(=O)c3ccco3)C2c2cccc(Oc3ccccc3)c2)no1 (stereo not drawn)	-0.1	25.3*	i	-36.9	i	6.7	26.4*	2.2
O=c1[nH]c(CSc2nc3ccccc3s2)nc2ccccc12	2.7	-2.9	i	-14.3	i	-30.4	.	.
Cc1ccc(Cl)cc1NC(=O)C1C2CCC(O2)C1C(=O)O (stereo not drawn)	56.3*	52.0*	i	1.5	i	-1.4	9.8	16.2*
O=C1CC(=O)N(CCNc2ncc(C(F)(F)F)cc2Cl)C(=O)N1	2.7	28.7*	i	-17.4	i	-1.0	-2.5	-1.1
CCCOC(=O)c1ccc(NC(=O)c2nc3nc(C)cc(C)n3n2)cc1	-1.2	-1.6	i	-9.2	i	-7.8	.	.
CN1CCc2nc3sc(C(=O)C45CC6CC(CC(C6)C4)C5)c(N)c3cc2C1	-1.1	29.4*	i	1.3	i	28.8	6.8	1.1
Cc1ccc(-n2nc(C(=O)O)cc2-c2ccccc2)cc1	-1.0	33.1*	i	-24.2	i	3.8	30.7*	-4.3
CC12CS(=O)(=O)CC1SC(=S)N2Cc1ccccc1 (stereo not drawn)	0.3	-3.5	i	-1.1	i	-2.1	.	.

Screening data (PubChem)
